Experimental data from PubChem BioAssay.

target: Left-right determination factor 2 (Homo sapiens) (UniProt O00292); test: small molecules binding LEFTY2 protein – biochemical, small-molecule microarray, 635 nm fluorescence scan, primary screen (AID 1110); conditions: higher = more signal
Sequence (O00292 whole entry, looked up): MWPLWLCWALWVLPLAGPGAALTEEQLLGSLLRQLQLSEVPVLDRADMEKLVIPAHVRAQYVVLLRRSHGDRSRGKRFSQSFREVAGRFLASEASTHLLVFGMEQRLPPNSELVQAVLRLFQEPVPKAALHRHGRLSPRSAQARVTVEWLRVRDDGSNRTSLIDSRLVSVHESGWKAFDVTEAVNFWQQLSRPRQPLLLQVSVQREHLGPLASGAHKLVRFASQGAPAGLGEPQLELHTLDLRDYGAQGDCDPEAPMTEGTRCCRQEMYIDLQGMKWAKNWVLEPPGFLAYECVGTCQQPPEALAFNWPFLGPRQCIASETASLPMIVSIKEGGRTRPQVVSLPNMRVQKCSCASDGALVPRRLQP

SMILES	composite z-score
CCOC(=O)C[C@H]1[C@H](OC(=O)c2ccccc2-c2ccccc2)[C@@H](NC(=O)c2ccc3ccccc3n2)c2cc(OCCCO)ccc2N1C(=O)Cc1ccc(OC)cc1	0.414
CCOc1cc(C(O)C2C=CC3C(=O)NC(=O)C3N2Nc2ccc(Cl)cc2Cl)ccc1O (configuration not stated)	-1.18
Cc1ccc(NN2C(C(O)c3c(F)cccc3Cl)C=CC3C(=O)N(C4CCCCC4)C(=O)C32)cc1 (configuration not stated)	-0.348
CCOC(=O)C[C@H]1[C@H](OC(=O)c2ccc(-c3ccccc3)cc2)[C@@H](NC(=O)CC(C)C)c2cc(OCCCO)ccc2N1C(=O)c1ccc2ccccc2n1	0.218
COC(=O)[C@@]1(Cc2ccccc2)[C@H]2c3cc(C(=O)N4CCCC4)n(CCc4ccccn4)c3C[C@H]2CN1C(=O)c1ccccc1	-0.204
Cc1ccc(S[C@]2(C(=O)NC(C)C)CC(=O)N(Cc3cc(C(F)(F)F)cc(C(F)(F)F)c3)[C@@H]2c2ccc(CO)cc2)cc1	-1.76

target: Calmodulin-1 (Homo sapiens) (UniProt P0DP23); test: small molecules binding calmodulin-1 with EGTA – biochemical, small-molecule microarray, Cy5-labelled CALM1, profiling panel (AID 1111); conditions: Cy5-CALM1 binding fluorescence, higher = more signal;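 further: labelled calmodulin applied in Tris saline Tween buffer holding calcium plus EGTA and DTT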

SMILES	composite z-score
CC(C)[Si]1(C(C)C)OCc2cc(C3CC3)nc(-c3ccc(Oc4ccccc4)cc3)c21	-0.289
O=C1NC(=O)C2C1C=CC(C(O)c1ccco1)N2Nc1ccc(Cl)cc1Cl (configuration not stated)	0.317
Cc1ccc(N2C(=O)c3ccccc3[C@@H](C(=O)NCCCN(C)C)[C@@H]2c2ccc(CO)cc2)nc1	-0.571
CCCCCCc1nc(Cc2cc(OC)c(OC)c(OC)c2)cc2c1[Si](C(C)C)(C(C)C)OC2	-0.112
CCOC(=O)C1=C[C@@H](C(C)(C)C)N(S(=O)(=O)c2ccc(C)cc2)[C@H]1c1cccc2ccccc12	1.07
COc1cc2c(cc1O)C(c1cccs1)N(Cc1cc3c(cc1Br)OCO3)CC2 (configuration not stated)	1.88
C=CCNC(=O)[C@@H]1[C@H]2C(=O)O[C@H](c3ccccc3)[C@H](c3ccccc3)N2[C@H](c2ccccc2OCCO)[C@@]12C(=O)Nc1ccc(C#CCC(C(=O)OC)C(=O)OC)cc12	0.138
C=CCN1C(=O)[C@]2(CCS(=O)(=O)c3ccccc3)N=C(c3ccc(OCCCO)cc3)O[C@@H]2c2ccccc21	2.17
CC(c1ccccc1)C(O)C1C=CC2C(=O)N(C)C(=O)C2N1Nc1ccccc1 (configuration not stated)	2
N#Cc1ccc(NN2C(C(O)c3ccc(Br)cc3)C=CC3C(=O)N(c4ccccc4)C(=O)C32)cc1 (configuration not stated)	1.53
COc1ccc([Si](C)(C)[C@@H]2[C@@H](CCO)O[C@]3(C(=O)N(Cc4cccc(NC(=O)[C@H](C)O)c4)c4ccccc43)[C@H]2C)cc1	0.953
CCCCC(CC)C(O)C1C=CC2C(=O)N(C)C(=O)C2N1Nc1ccccc1 (configuration not stated)	1.29
COCCOC(=O)N1C(=O)[C@@]2(c3cc(C#CCCO)ccc31)[C@H](c1ccc(OCCO)cc1)N1[C@H](c3ccccc3)[C@H](c3ccccc3)OC(=O)[C@H]1[C@@H]2C(=O)Nc1nc2ccccc2s1	0.751
[N-]=[N+]=NCc1ccccc1[C@@H]1OC(c2ccc(OCCCO)cc2)=N[C@]1(CCS(=O)(=O)c1ccccc1)C(=O)O	0.678
O=C1C[C@]2(c3ccc([N+](=O)[O-])cc3)C(=O)N(C3CC3)c3cc(CO)ccc3[C@H]2N1CC12CC3CC(CC(C3)C1)C2	-0.448
CCCC[C@@H]1C[C@H]1[C@@H](NC(=O)c1cccs1)c1ccccc1C(F)(F)F	1.72
O=C(Cc1ccccc1)[C@H]1C2C=CCCC(c3ccccc3)=C2CN1Cc1ccccc1 (some centres not stated)	-0.185
COC(=O)[C@]1(CCS(=O)(=O)c2ccccc2)N=C(c2ccc(OCCCO)cc2)O[C@@H]1c1ccccc1N=[N+]=[N-]	1.73

SMILES	composite z-score
COCCOC(=O)N1C(=O)[C@@]2(c3cc(C#CC4=CCCCC4)ccc31)[C@H](c1ccccc1OCCO)N1[C@H](c3ccccc3)[C@H](c3ccccc3)OC(=O)[C@H]1[C@@H]2C(=O)N1CCN(c2ncccn2)CC1	0.501
CN(C)C(=O)[C@@]1(Cc2ccccc2)N=C(c2ccc(OCCCO)cc2)O[C@H]1c1ccccc1	1.58
COc1ccc(C#Cc2ccc3c(c2)[C@]2(C(=O)N3)[C@H](C(=O)O)[C@H]3C(=O)O[C@H](c4ccccc4)[C@H](c4ccccc4)N3[C@@H]2c2ccc(O)cc2)cc1	0.695
CCCCC[C@H]1OC[C@@]23C=C(Br)[C@@H](CC12)[C@@]1(CO1)C3=O (some centres not stated)	-0.554
CC1CC/C=C\[C@H]2OC34C=CCN(c5ccc(Cl)cc5)C(=O)[C@H]3N(C(C)CO)C(=O)[C@]4(C)C2C(=O)O1 (some centres not stated)	0.253
COc1cc2c(cc1O)C(C1CC1)N(Cc1cccc(OC(F)(F)F)c1)CC2 (configuration not stated)	-1.67
COc1cc(C(O)C2C=CC3C(=O)N(C)C(=O)C3N2Nc2ccccc2)cc(OC)c1OC (configuration not stated)	1.8
[N-]=[N+]=NCc1ccccc1[C@H]1OC(c2ccc(OCCCO)cc2)=N[C@@]1(Cc1ccccc1N=[N+]=[N-])C(=O)NCC(O)CO (some centres not stated)	1.33
COC(=O)[C@@]1(Cc2ccc(OC)cc2)[C@H]2c3cc(C(=O)N(C)C)n(Cc4ccc(OC(F)(F)F)cc4)c3C[C@H]2CN1C(=O)c1ccccc1	0.417
C=C(/C(=C/C[C@H](OC(C)=O)c1ccc(CO)o1)c1cnc2ccccc2c1)C(C)C	1.4
Cc1ccc(S[C@]2(C(=O)NCc3ccccc3)CC(=O)N(C3CCCCC3)[C@@H]2c2ccc(CO)cc2I)cc1	0.699
COc1ccc([Si](C)(C)[C@@H]2[C@@H](CC(=O)N3Cc4ccccc4C[C@H]3CO)O[C@]3(C(=O)N(Cc4ccc(N5C(=O)c6cccc7cccc5c67)cc4)c4ccccc43)[C@H]2C)cc1	0.318
CCOC(=O)C[C@H]1[C@H](OC(=O)c2ccccc2-c2ccccc2)[C@@H](NC(=O)c2ccc3ccccc3n2)c2cc(OCCCO)ccc2N1C(=O)Cc1ccc(OC)cc1	-0.216
CCOc1cc(C(O)C2C=CC3C(=O)NC(=O)C3N2Nc2ccc(Cl)cc2Cl)ccc1O (configuration not stated)	-0.07
Cc1ccc(NN2C(C(O)c3c(F)cccc3Cl)C=CC3C(=O)N(C4CCCCC4)C(=O)C32)cc1 (configuration not stated)	1.96
CCOC(=O)C[C@H]1[C@H](OC(=O)c2ccc(-c3ccccc3)cc2)[C@@H](NC(=O)CC(C)C)c2cc(OCCCO)ccc2N1C(=O)c1ccc2ccccc2n1	0.326
COC(=O)[C@@]1(Cc2ccccc2)[C@H]2c3cc(C(=O)N4CCCC4)n(CCc4ccccn4)c3C[C@H]2CN1C(=O)c1ccccc1	2.13
Cc1ccc(S[C@]2(C(=O)NC(C)C)CC(=O)N(Cc3cc(C(F)(F)F)cc(C(F)(F)F)c3)[C@@H]2c2ccc(CO)cc2)cc1	-0.491
